Source: PubChem (Emory University Molecular Libraries Screening Center)
14-3-3g Raf: modulators of human 14-3-3 gamma - Raf peptide interaction; P61981; FP, 14-3-3gamma / TMR-pS259-Raf peptide binding; inhibition, % at 40 µM; actives 0.19% (n = 160,000); in the data active means inhibition above about 30%;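 further: 0% = protein plus tracer without compound and 100% = blank with tracer alone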
Target sequence (P61981 whole entry, looked up): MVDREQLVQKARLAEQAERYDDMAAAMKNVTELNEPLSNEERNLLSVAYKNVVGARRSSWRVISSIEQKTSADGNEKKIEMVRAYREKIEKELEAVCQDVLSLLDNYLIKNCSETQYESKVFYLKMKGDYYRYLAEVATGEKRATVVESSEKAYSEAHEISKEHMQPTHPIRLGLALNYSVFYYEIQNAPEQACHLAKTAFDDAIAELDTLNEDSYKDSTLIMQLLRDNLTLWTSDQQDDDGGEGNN
* = called active by the depositor; + = active, no number. Shown is part of a subset that was picked to be rich in hits.

SMILES	14-3-3g Raf
CC(=O)c1ccc(OCC(O)CNC(C)C)cc1 (centres undefined)	-2
CC(C)(C)c1ccc(C2SCC(=O)N2c2ccc(Cl)cc2)cc1 (centres undefined)	-9
C=CCSc1nnc2c(n1)OC(c1cccc(C)n1)Nc1ccccc1-2 (centres undefined)	-8
O=C(NC(c1ccccc1)c1ccccc1)c1ccc(N2CCN(c3ccccn3)CC2)c([N+](=O)[O-])c1	-9
COc1ccc(NC(=O)c2cc3cccc(OC)c3oc2=Nc2sc3c(c2C#N)CCCC3)cc1	3
O=C1c2ccccc2C(=O)N1CCCCN(C(=O)c1ccc(I)cc1)c1ccc(Cl)cc1	-3
COc1cc(C2Nc3ccc4ccccc4c3C3=C2C(=O)CCC3)ccc1OC(=O)C(C)C (centres undefined)	8
CCNc1c2c3c(cccc3n(C)c1=O)C(=O)c1ccccc1-2	54*
OC(CN1CCOCC1)CN1CCOCC1	-5
O=C(CN(Cc1ccccc1)S(=O)(=O)c1ccc(Br)cc1)NCc1ccncc1	-2
CCN1CCN(Cc2c(O)c(Cl)cc3c(C)cc(=O)oc23)CC1	17
CCOc1ccc(C2C(N3C(=O)c4ccc([N+](=O)[O-])cc4C3=O)C(=O)N2c2ccc(OC)cc2)cc1 (centres undefined)	-8
O=[N+]([O-])c1cc(Cc2ccccc2Cl)cc(C=Nc2ccc(N3CCOCC3)cc2)c1O	-81
COc1ccc(CC(=O)N2N=C(C3CCCCC3)CC2(O)C(F)(F)F)cc1 (centres undefined)	10
CCn1cc(C(=O)NC2CCCCC2)c(=O)c2cc(S(=O)(=O)N3CCCCCC3)ccc21	6
CCOc1ccc2noc3c2c1C(=O)c1ccccc1-3	4
CCOC(=O)c1oc2ccccc2c1CN(CC)CC	3
Cc1cccc(COc2ccc3c(=O)c(-c4ccccc4Cl)coc3c2)c1	-6
Cc1ccc2nc(-c3ccc(NC(=O)CC(C)C)cc3)sc2c1	-26
COC(=O)c1ccc(C(=O)OC)c(NC(=O)C2c3ccccc3Oc3ccccc32)c1	-17
COc1cc(OC)c(OC)cc1CN1CCC(N2CCC(C)CC2)CC1	-2
CCSc1nnc2c(n1)OC(c1ccc(N(CC)CC)cc1)Nc1ccccc1-2 (centres undefined)	39*
CCn1c2ccc(Cl)cc2c2nc3ccccc3nc21	-7
CSc1nnc2c(n1)OC(c1ccsc1)Nc1ccccc1-2 (centres undefined)	-3
O=C(COc1ccc([N+](=O)[O-])cc1)Nc1cccnc1	31*
SMILES	14-3-3g Raf
CCOc1ccc(C2C(N3C(=O)c4cccc([N+](=O)[O-])c4C3=O)C(=O)N2c2ccc(Br)cc2)cc1 (centres undefined)	5
OC(CN1CCOCC1)CN(c1ccccc1)c1ccccc1 (centres undefined)	92*
O=C(Nc1ccc2oc(-c3ccccc3Cl)nc2c1)c1ccc(-c2cccc([N+](=O)[O-])c2)o1	-55
Cc1ccc(C=Nc2sc3c(c2C#N)CCC3)cc1	-31
NCCNc1cccc2c1C(=O)c1ccccc1C2=O	-108
COc1ccc(S(=O)(=O)NCCC(=O)NCc2cccs2)cc1	-5
COc1ccc(-n2c(=S)[nH]c3cc(C(=O)NCCc4ccc(Cl)cc4)ccc3c2=O)cc1OC	-26
CCOC(=O)c1ccc(NC2=CC(=NS(=O)(=O)c3ccc(OC)cc3)c3ccccc3C2=O)cc1	82*
CCCSc1nnc2c(n1)OC(c1ccccc1Cl)Nc1ccccc1-2 (centres undefined)	33*
COc1ccc2c(c1)c(=O)c1ccccc1n2CC(=O)Nc1ccccc1Cl	-8
Cc1ccc(S(=O)(=O)Nc2cc(C(=O)NCCc3ccccc3)ccc2N2CCCCC2)cc1	0
CCOc1ccccc1-n1cnc2cc(C(=O)NCc3ccco3)ccc21	-14
CCOC(=O)C1=C(C)NC2=C(C(=O)CCC2)C1c1cc(C)sc1C (centres undefined)	-15
Cc1ccc(CNc2nc(=S)[nH]c3ccccc23)o1	-12
CCCCSc1nnc2c(n1)OC(c1cccc(OC)c1OC)Nc1ccccc1-2 (centres undefined)	10
CCc1ccccc1N(C)S(=O)(=O)c1ccc2[nH]cc(C(=O)O)c(=O)c2c1	63*
CSc1nnc2c(n1)OC(c1ccccc1Br)Nc1ccccc1-2 (centres undefined)	41*
CCSC1(SCC)N=C(N)C2(C#N)C(c3ccccc3)NC(C)=C(C)C12C#N (centres undefined)	-6
CC1CC(C)CN(CCCNC(=O)C2c3ccccc3C(=O)N2CCc2ccc(Cl)cc2)C1 (centres undefined)	-9
CCOC(=O)C1CCC(CN(Cc2ccc(Cl)cc2)S(=O)(=O)c2ccc(F)c(C)c2)CC1 (centres undefined)	-10
O=C(CCn1c(=O)c2ccccc2n(Cc2cccc([N+](=O)[O-])c2)c1=O)NCCc1ccccc1	4
C=CCSc1nnc2c(n1)OC(c1ccccc1C)Nc1ccccc1-2 (centres undefined)	-7
CC1=C(C(=O)OCCc2ccccc2)C(c2ccc(Cl)cc2)NC(=O)N1C (centres undefined)	4
CC1CCN(S(=O)(=O)c2ccc3c(c2)c(=O)c(C(=O)N(CC2CC=CCC2)CC2CCCO2)cn3C)CC1 (centres undefined)	16
O=C(O)CC(C(=O)OC1CCCCC1)N1CCOCC1 (centres undefined)	3
SMILES	14-3-3g Raf
CCOC(=O)C1=C(C)NC2=C(C(=O)CC(C)(C)C2)C1c1ccccn1 (centres undefined)	-5
Cc1oc(NC(=O)C(F)(F)F)c(C#N)c1C	33*
CC1=C(C(=O)OCc2ccccc2)C(C=Cc2ccccc2)N2C(=O)CCSC2=N1 (centres undefined)	1
Cc1ccc(S(=O)(=O)N2CCOCCOCCN(S(=O)(=O)c3ccc(C)cc3)CCN(S(=O)(=O)c3ccc(C)cc3)CC2)cc1	-3
COC(=O)C(C)Sc1nc2sc3c(c2c(=O)n1-c1ccccc1)CC(C)(C)OC3 (centres undefined)	-5
CC1CCc2ccccc2N1C(=O)c1ccc(N2CC3CC(C2)c2cccc(=O)n2C3)c(NC(=O)c2cccc(C(F)(F)F)c2)c1 (centres undefined)	-6
CCCCSc1nnc2c(n1)OC(c1cc(OC)c(OC)c(OC)c1)Nc1ccccc1-2 (centres undefined)	42*
CN(C)c1ccc(C2C3=C(CCCC3=O)Nc3nc(SCc4ccccc4Cl)[nH]c(=O)c32)cc1 (centres undefined)	-35
Cc1cccc(Oc2cc([N+](=O)[O-])cc3c2C(=O)Nc2ccccc2O3)c1	-83
CCSCCOC(=O)C1=C(C)NC2=C(C(=O)C(C(=O)OC)C(C)C2)C1c1cc2c(cc1Br)OCO2 (centres undefined)	5
CCn1c(=N)c(C(=O)OCCCOC)cc2c(=O)n3cccc(C)c3nc21	2
CC(C)(C)C(=O)Nc1c[nH]c(=O)[nH]c1=O	-6
CC1CCC2C(=O)N(c3ccc(N(C)C4CCCCC4)c([N+](=O)[O-])c3)C(=O)C2C1 (centres undefined)	-1
COc1ccccc1NC1=NS(=O)(=O)c2ccccc21	-1
CCSc1nnc2c(n1)OC(c1ccc3ccccc3c1)Nc1ccccc1-2 (centres undefined)	139*
Cc1ccccc1Nc1ccc2noc3c2c1C(=O)c1ccccc1-3	-223
C=CCN(CC=C)C(=O)C[n+]1ccc(C(N)=O)cc1	40*
Cc1ccc(S(=O)(=O)Nc2cc3sc(=O)oc3c3ccccc23)cc1	-7
COc1ccc(-n2c(=O)c3c(C)c(C)sc3n(Cc3cccc(C)c3)c2=O)c(OC)c1	-148
O=C(CN1C(=O)c2ccc([N+](=O)[O-])cc2C1=O)Nc1ccccc1[N+](=O)[O-]	3
Cc1cc(=O)oc2c(CN3CCC(C)CC3)c(O)c(Cl)cc12	60*
COc1cc(OC)cc(-c2nnc(NC(=O)c3ccc(S(=O)(=O)N(C)C4CCCCC4)cc3)o2)c1	-9
CC(=O)c1c(C(C)=O)c(C)n(-c2ccc(C)c(NC(=O)c3ccc(F)cc3)c2)c1C	32*
Cc1ccc2cc3cc(C(=O)NCCCN4CCN(C)CC4)oc3nc2c1	66*
